High-throughput results from PubChem.
MBNL1-CUG inh: blocks human MBNL1 binding to CUG repeat RNA; Q9NR56; TR-FRET MBNL1-His/biotin-(CUG)12 binding, 665/545 ratio; Potency, µM (top dose mostly 57.5 µM), for the others: at the top dose activity change, negative = inhibition, actives largely listed as inhibitors; hit rate 0.036% among 280,000; AID 2675; active means well fitted inhibition curve with a large enough effect in the signal ratio, with a control signal flat, not every such curve was filed as active; inconclusive means small, poorly fitted or top-dose-only effect, or effect the other way, or a change in a side signal; inactive means no such curve, though single readings can be large or run the other way; the % refers to the signal ratio; further: potency means the concentration at half of the fitted maximal effect; on the % scale 0 is the no-effect control and ±100 the full control effect
Target sequence (Q9NR56 whole entry, looked up): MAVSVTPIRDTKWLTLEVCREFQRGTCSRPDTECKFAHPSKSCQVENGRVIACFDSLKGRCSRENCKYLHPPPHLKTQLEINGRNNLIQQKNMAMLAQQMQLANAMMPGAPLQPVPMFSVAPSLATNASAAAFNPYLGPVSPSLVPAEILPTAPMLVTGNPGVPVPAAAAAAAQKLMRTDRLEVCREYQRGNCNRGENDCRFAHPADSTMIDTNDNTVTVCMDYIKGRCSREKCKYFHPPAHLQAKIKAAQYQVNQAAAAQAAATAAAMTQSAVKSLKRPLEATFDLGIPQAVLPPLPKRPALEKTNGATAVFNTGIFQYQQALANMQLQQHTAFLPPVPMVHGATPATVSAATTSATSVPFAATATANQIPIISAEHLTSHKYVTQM
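His-tagged MBNL1 binding to biotinylated (CUG)12 RNA was measured by TR-FRET using terbium anti-His antibody (0.055 ng/ul final) and streptavidin-XL665 (5 nM final). Compounds were titrated 92 nM to 58 uM; 60 min at room temperature.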
Six1-Eya2 blk: inhibitors of human Six1/Eya2 interaction. activity change, % (test concentration not listed). Q15475+O00167. AID 651725. AlphaScreen GST-Six1/His-Eya2 binding, biochemical; stronger effect = lower value. hit rate 0.56% among 360,000; in the data active means activity change below about -65%; inconclusive means mostly about -30% to -63%; further: on the % scale 0 is the no-effect control and ±100 the full control effect
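Six1/Eya2 binding was read as AlphaScreen signal after compounds were pinned into GST-Six1 plus His-tagged Eya2 (5X stock 250/500 nM) in pH 8.0 Tris/NaCl/TCEP buffer, beads added, then incubated 1 h, 37 C, dark.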
PKM2 activator: increases activity of human pyruvate kinase M2 | P14618 | purified PKM2, Kinase-Glo ATP luminescence, activation; response scale: 0% is enzyme alone, no compound | Potency, µM (titrated, usually from 57.5 µM), inactives show top-dose activation, usual class: activators | hit rate 0.34% among 260,000 | AID 1631; further: potency means the concentration at half of the fitted maximal effect; on the % scale 0 is the no-effect control and ±100 the full control effect; nearly all actives have a fitted effect of over 55% in size
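Purified hPK-M2 (>95%) run at intermediate activity with 0.1 mM ADP and 0.5 mM PEP in 50 mM imidazole pH 7.2, KCl, MgCl2; 1 h room temperature. ATP formed read by Kinase-Glo luminescence; normalized to uninhibited and no-enzyme controls.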
CtBP-E1A inh: blocks the CtBP interaction with E1A. activity change, % (concentration not given with the values). AlphaScreen GST-E1A/His-CtBP binding, 1536-well; stronger effect = lower value. hit rate 0.49% among 340,000; in the data active means activity change below about -65%; inconclusive means mostly about -30% to -63%; further: on the % scale 0 is the no-effect control and ±100 the full control effect
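GST-E1A and His-tagged CtBP (125 nM each as 5X stock) were preincubated with pin-transferred compound for 2 h at 37 °C in the dark, then glutathione donor and nickel acceptor beads were added for 1 h before AlphaScreen reading.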
HeLa viability: HeLa cytotoxicity, CellTiter-Glo readout; shares compounds with PKM2 activator; HeLa viability, CellTiter-Glo ATP luminescence, 24 h; activity change, negative = cytotoxicity, % at 57.5 µM; 230 tested, under 10 active; further: % of control where 0% means no effect
* marks the source's active call; other numbers are inactive results; ? = inconclusive; . = no result shown; [ ] = another dose, or the depositor's remark. In the library only some 0.93% were active in any assay of this set; here they are far more common. Unless noted, the call rests on the fitted dose curve; in most records, active means well fitted curve in the direction sought with a large enough effect; inconclusive means small, poorly fitted or top-dose-only effect, or another doubt; inactive means no such curve, though single readings can be large; an effect the other way counts as inactive or inconclusive.

SMILES	MBNL1-CUG inh	Six1-Eya2 blk	PKM2 activator	CtBP-E1A inh	HeLa viability
COc1cc(Cl)ccc1OC1(C)CCN(Cc2cccn2-c2nccs2)C1 (configuration not stated)	.	-27	.	-20	.
COc1ccc(C2=Nc3ccccc3N(C(=O)c3cccnc3)C2C(=O)NC(C)(C)C)cc1 (configuration not stated)	.	-10	.	-8	.
O=C(c1ccc2c(c1)OCCO2)N1CCN(S(=O)(=O)c2c(F)cccc2F)CC1	.	.	.	.	?
COc1ccc(C(=O)NCCN2C(=O)S/C(=C\c3cccnc3)C2=O)cc1[N+](=O)[O-]	.	-1	3.5µM*	-6	-9
CC(C)C[C@H]1COc2cccc(N3CCSCC3)c2S(=O)(=O)N1	.	-5	.	1	.
CC(=O)Nc1cc(-c2ccc(N(C)C)cc2)cn2c(-c3ccc(F)cc3)cnc12	.	-17	.	-16	.
CCC(C)c1ccc(S(=O)(=O)N2CCN(C(=O)COc3ccc4c(C)cc(=O)oc4c3)CC2)cc1 (configuration not stated)	11%	-3	1%	1	.
N#Cc1ccc(S(=O)(=O)N2CCN(S(=O)(=O)c3ccc4c(c3)OCCO4)CC2)cc1	.	.	.	.	-12
Cn1c2cc(CO)sc2c2cnn(Cc3ccccc3F)c(=O)c21	.	.	.	.	3
Cc1cc(C(=O)OCC(=O)N2CCOCC2)c2ccccc2n1	?	2	3.5µM*	-1	0
Cc1ccc(Cn2ncc3c4sc(C)cc4n(C)c3c2=O)cc1	.	.	.	.	-2
COc1ccc2c(c1)C(=O)O[C@@H](c1ccccc1)C[C@@H](O)C(=O)CC2	.	0	.	-2	.
Cn1ccc2cc(S(=O)(=O)N3CCN(S(=O)(=O)c4c(F)cccc4F)CC3)ccc21	.	.	.	.	-4
Cc1cc(NC(=O)Cn2cnc3c(nnn3-c3ccc(C)c(Cl)c3)c2=O)no1	2%	5	5%	6	.
Cc1ccc2oc(C(=O)N(C)Cc3ccc(C)o3)c(C)c2c1	-1%	-3	6.3µM*	2	2
CCCN1C(=O)S/C(=C/c2ccc(N3CCOCC3)o2)C1=O	?	2	1µM*	-1	0
O=S(=O)(c1ccc(Cl)cc1)N1CCN(S(=O)(=O)c2ccc3c(c2)OCCO3)CC1	.	.	.	.	?
COc1ccc(CCNc2ccc(S(=O)(=O)N3CCCC3)cc2[N+](=O)[O-])cc1	.	?	3.2µM*	-29	-4
COCCNC(=O)C1CCCN(Cc2ccccc2)CC1 (configuration not stated)	.	14	.	-19	.
Cn1c(N)c(C(=O)CSc2ccc3c(c2)OCCO3)c(=O)n(C)c1=O	0%	-11	3.5µM*	-15	1
CSc1cc2c(s1)c1cnn(Cc3ccccc3F)c(=O)c1n2C	.	.	.	.	6
Cc1cc2nc(-c3ccccc3)c(Cc3ccccc3)n2c(C)c1Br	.	-11	.	5	.
COc1ccc(NC(=O)C2(C)Cc3c(-c4cccc(C(F)(F)F)c4)ccnc3O2)cc1OC (configuration not stated)	.	-10	.	-15	.
Cc1cc2c(s1)c1cnn(Cc3ccc(S(C)(=O)=O)cc3)c(=O)c1n2C	.	.	.	.	-15
Cc1ccc(C)c2[nH]c(=O)c(CN(Cc3ccco3)C(=O)Nc3ccccc3)cc12	3%	-5	7.9µM*	-5	?
SMILES	MBNL1-CUG inh	Six1-Eya2 blk	PKM2 activator	CtBP-E1A inh	HeLa viability
O=C(N/N=C/c1ccccc1)c1cc[n+]([O-])cc1	19%	6	-1%	2	.
O=C(Cn1nnc(-c2ccccc2)n1)N1CCN(S(=O)(=O)c2ccc(Cl)cc2)CC1	-7%	1	2.5µM*	-5	3
Cn1c2cc(C=O)sc2c2cnn(Cc3ccccc3F)c(=O)c21	.	.	.	.	-11
O=S(=O)(c1ccc2c(c1)OCO2)N1CCN(S(=O)(=O)c2c(F)cccc2F)CC1	.	.	.	.	?
O=C1CN(S(=O)(=O)c2ccc3c(c2)OCCO3)CCN1S(=O)(=O)c1c(F)cccc1F	.	.	.	.	-13
CC1CCN(C(=O)c2ccc(NS(=O)(=O)c3cccc4cccnc34)cc2)CC1	4%	1	2.8µM*	8	-10
COc1ccc(Cl)cc1C(=O)Nc1ccncc1	0%	0	5%[11.5 µM]	-1	.
COc1cc2c(s1)c1cnn(Cc3ccccc3F)c(=O)c1n2C	.	.	.	.	-12
O=S(=O)(c1ccc(F)cc1)N1CCN(S(=O)(=O)c2ccc3c(c2)OCCO3)CC1	.	.	.	.	10
CCCc1cc(F)c(S(=O)(=O)N2CCN(S(=O)(=O)c3ccc4c(c3)OCCO4)CC2)cc1F	.	.	.	.	-1
Cn1c(SCC(=O)N/N=C/C=C\c2ccco2)nc2ccccc21	?	-20	7.1µM*	0	-3
O=S(=O)(NCCCCCNS(=O)(=O)c1c(F)cccc1F)c1ccc2c(c1)OCCO2	.	.	.	.	-2
Cc1nc(NC2CCCCC2)c2nc(-c3ccccc3)n(C(C)CN(C)C)c2n1 (configuration not stated)	.	.	7%	.	.
COc1ccc(CCC(=O)N2CCN(S(=O)(=O)c3ccc4ccccc4c3)CC2)cc1	-5%	15	0.79µM*	-1	-9
N#Cc1ccc(CSc2ncnc3c2cnn3Cc2ccccc2)cc1	6%	9	20µM*	8	-2
CCCCC[C@]12Cc3ccccc3C(O1)c1c(cc(C)oc1=O)O2	0%[11.5 µM]	.	-5%[11.5 µM]	.	.
COC(=O)CNC(=O)C1(CC(C)C)C=CCN1C(C)=O (configuration not stated)	.	.	0%	.	.
Nc1ccc2nc(-c3ccccc3)[nH]c2c1	20%	-2	2%	-15	.
CCCCNC(=O)C1(C)CCCCN1C(=O)c1oc2ccccc2c1C (configuration not stated)	.	2	.	8	.
Cc1cc2c(s1)c1cnn(Cc3ccccc3Cl)c(=O)c1n2C	.	.	.	.	2
Cc1ccc(/C=N/N(C)C2=NS(=O)(=O)c3ccccc32)cc1	-10%	-22	.	-11	.
C[C@H]1CN(S(=O)(=O)c2ccc3c(c2)OCCO3)CCN1S(=O)(=O)c1c(F)cccc1F	.	.	.	.	4
Cc1nnc2sc(SCC(=O)Nc3nccs3)nn2c1=O	.	?	1.4µM*	-3	0
CCOC1=C2[C@H](c3ccccc3)N(S(=O)(=O)c3ccc(C)cc3)C(C(C)(C)C)[C@H]2C(C#N)(C#N)C(C#N)(C#N)C1 (some centres not stated)	.	-15	.	5	.
Cc1cc2c(s1)c1cnn(Cc3ccc(F)cc3F)c(=O)c1n2C	.	.	.	.	5
O=C(CSc1n[nH]c(-c2cccnc2)n1)Nc1ccc([N+](=O)[O-])cc1Br	?	-3	13%	4	.
O=S(=O)(c1c(F)cccc1F)C1CCN(S(=O)(=O)c2ccc3c(c2)OCCO3)CC1	.	.	.	.	-9
N=C(N)N=Nc1c(O)[nH]c2ccc(Br)cc12	?	?	2%	-13	.
Cc1ccc(NC(=O)C2(C)CCN2C(=O)C2CCCCC2)cc1C (configuration not stated)	.	2	.	-1	.
